FBW7 activator – FBW7 E3 ligase activators, primary screen, biochemical, AlphaScreen, human; F-box/WD repeat-containing protein 7 (Homo sapiens), Q969H0; normalized activity (activation), % at 26.1 µM; AID 1259310, 2017; actives 0.13% (n = 650,000); AlphaScreen FBW7–phospho-cyclin E peptide binding, activator screen; in the data active = normalized activity above about 1.9%;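 also: purified mutant Fbw7 with reduced substrate affinity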
Target sequence (Q969H0 whole entry, looked up): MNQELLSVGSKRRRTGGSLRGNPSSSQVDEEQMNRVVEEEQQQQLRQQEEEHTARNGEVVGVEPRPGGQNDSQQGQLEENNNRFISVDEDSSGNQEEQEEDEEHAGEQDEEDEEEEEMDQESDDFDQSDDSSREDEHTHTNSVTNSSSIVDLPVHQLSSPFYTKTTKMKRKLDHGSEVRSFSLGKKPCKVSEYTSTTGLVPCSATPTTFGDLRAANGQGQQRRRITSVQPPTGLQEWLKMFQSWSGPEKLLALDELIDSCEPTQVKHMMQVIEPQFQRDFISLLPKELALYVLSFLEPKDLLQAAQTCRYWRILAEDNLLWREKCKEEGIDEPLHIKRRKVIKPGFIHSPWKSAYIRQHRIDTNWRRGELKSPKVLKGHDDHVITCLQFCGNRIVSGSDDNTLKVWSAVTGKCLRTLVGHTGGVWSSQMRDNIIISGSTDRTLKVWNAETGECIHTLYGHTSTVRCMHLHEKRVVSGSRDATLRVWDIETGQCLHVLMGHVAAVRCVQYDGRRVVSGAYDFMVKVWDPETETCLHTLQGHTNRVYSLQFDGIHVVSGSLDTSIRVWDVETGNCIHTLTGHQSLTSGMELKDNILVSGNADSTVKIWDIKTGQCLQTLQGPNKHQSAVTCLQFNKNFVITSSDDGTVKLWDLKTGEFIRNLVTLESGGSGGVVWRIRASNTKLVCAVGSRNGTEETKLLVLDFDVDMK
TEAD-YAP block – TEAD-YAP interaction inhibition, primary screen, TEAD-YAP interaction inhibitor project, luminescence, HEK-TIYL cells; AID 1259422, 2018; actives 1.4% (n = 640,000); inhibition, % at 9.12 µM; TEAD-Gal4/YAP UAS-luciferase luminescence; in the data active = inhibition above about 32%;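 also: 0% = median of test compound wells and 100% = reference inhibitor wells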
GPR151 ag – activators of human GPR151, primary screen, cell-based, PathHunter beta-arrestin, luminescence; actives 1% (n = 650,000); G-protein coupled receptor 151 (Homo sapiens), Q8TDV0; activation, % at 11.2 µM; AID 1508602, 2020; PathHunter beta-arrestin GPR151 cells; in the data active = activation above about 4.9%;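 also: 0% = median of compound wells and 100% = cells with positive control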
MITF inh – MITF inhibitors, primary screen, biochemical, AlphaScreen, human | Microphthalmia-associated transcription factor (Homo sapiens), O75030 | AlphaScreen MITF homodimerization, bead proximity signal | inhibition, % at 2.6 µM | actives 0.91% (n = 650,000) | AID 1259374, 2018; in the data active = inhibition above about 50%;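 also: 0% = vehicle wells with protein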
The depositor's hits bear a star. A selection: hits, their analogues and other compounds. The true share with any hit is near 3.4%.

SMILES	FBW7 activator	TEAD-YAP block	GPR151 ag	MITF inh
Cc1oc2c(c1C(=O)N1CCCC1)C(=O)c1ccccc1C2=O	0	54*	-1	16
COc1ccc(C(=O)NCCc2c(C)[nH]c3c(C)ccc(F)c23)cc1OC	0	4	1	8
O=C(CCn1nnc2ccccc21)N/N=C\c1cc([N+](=O)[O-])ccc1O	0	10	1	42
COc1cccc(-c2cnc3ccc(NC4CCC(O)CC4)nn23)c1 (centres undefined)	-1	64*	0	-8
CCc1nc(SCc2ccc(Cl)cc2Cl)c(C#N)c2c1CCCC2	2.2*	1	-1	7
CCOC(=O)c1ccc(Nc2c(-c3ccc(Cl)cc3)c(=O)c2=O)cc1	0	-7	0	2
CN(C)c1ccc(/C=C2\Oc3c(ccc(O)c3O)C2=O)cc1	0	1	1	55*
CN(C)c1ccc(C(=O)N2CCN(Cc3ccc4c(c3)OCO4)CC2)cc1	-1	-12	1	-5
COc1ccccc1-c1nnc(SCc2nc3ccccc3[nH]2)n1C	0	7	0	7
CC1CCCN(c2ncnc3c2cnn3-c2ccc(Cl)cc2)C1 (centres undefined)	0	94*	1	-8
CN(C)c1cc(C(=O)N2CCN(C(=O)Nc3ccc(F)cc3F)CC2)nc(N(C)C)n1	0	12	4	14
COc1cc(-c2nc3ccc(C(=O)NCc4ccc(C)cc4)cc3nc2-c2cc(OC)c(OC)c(OC)c2)cc(OC)c1OC	0	3	0	-1
CCc1n[n+](CC(=O)c2ccccc2)c(N)s1	0	57*	-9	11
CC(C)(C)c1ccc(-c2ncc3ccccn23)cc1	0	72*	-2	14
Cc1ccc(C)n1-c1cc(Cl)ccc1C(=O)O	-1	0	2	81*
Cc1ccc(NC(=O)COc2ccccc2)c(N)c1	0	-45	0	11
N#C/C(C(N)=O)=C1\Oc2c(cc(O)cc2-c2ccccc2)S1	0	37*	0	6
COc1cccc(NC(=O)CN(C)S(=O)(=O)c2ccc(F)cc2)c1	0	3	0	-10
COc1cccc(C(=O)NC(c2ccco2)c2cc(Cl)c3cccnc3c2O)c1 (centres undefined)	0	79*	0	25
CC(=O)N=C1c2ccccc2CN1c1cc(Cl)cc(Cl)c1	0	-12	2	10
Cn1ncc2cc(Nc3ncc4ccc(-c5cn[nH]c5)cc4n3)ccc21	0	71*	4	22
COc1cc(Nc2nc(Nc3ccc(N4CCOCC4)cc3)ncc2C)cc(OC)c1OC	0	66*	0	2
N#Cc1cnc(-c2ccccc2O)nc1Cl	0	-6	-3	-2
Cc1ccc2sc(-c3ccc(NS(C)(=O)=O)cc3)nc2c1	1	-20	-1	13
CC1CCN(Cc2cc(Br)c3cccnc3c2O)CC1	-1	47*	0	69*
SMILES	FBW7 activator	TEAD-YAP block	GPR151 ag	MITF inh
C=CCc1ccc(OCCNC2CCCC2)c(OC)c1	0	-16	-1	25
O=C(COC(=O)C1COc2ccccc2O1)NC(=O)NCc1ccccc1 (centres undefined)	0	2	-1	-4
CC(=O)Nc1ccc(Nc2ccnc(Nc3nccc4ccccc34)n2)cc1	0	48*	0	25
N#CCCn1ncc2c1/C(=C/c1ccccc1)CC2	0	3	3	14
CC(=O)N(C1=C(N(C)C)C(=O)c2ccccc2C1=O)c1cccc(Cl)c1	-1	93*	-5	24
CC(C)n1c(NCc2cccnc2)nc2c(Nc3ccccc3)ncnc21	0	53*	-6	8
Cc1ccc(N2C(N)=C(C(N)=O)C(c3ccc(Cl)cc3)C3=C2CC(C)(C)CC3)cc1 (centres undefined)	0	13	0	7
CN(C)CCNC(=O)c1cc2c(Cl)nc3ccccc3c2s1	0	55*	-2	18
O=C1/C(=C\c2ccco2)CCC/C1=C\c1ccco1	0	0	0	83*

Assay outcomes (PubChem BioAssay)
